# Results reported in publication PMC4336329 (PLoS ONE, 2015).
# Among all 310,000 compounds or so, about 14,000 (4.5%) showed an effect of 50% or more. Effects have a minus sign here. The sample as a whole holds a higher share of strong results than the screen did.
# Biological target: human ether-à-go-go-related gene (hERG) potassium channel (human, UniProt Q12809)
# Assay: primary screen, population patch clamp on CHO cells stably expressing hERG; higher = less effect of the substance
# 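Further: peak tail current of the secondary pulse compared with the same well before compound.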
# human ether-à-go-go-related gene (hERG) potassium channel, sequence (Q12809 whole entry, looked up): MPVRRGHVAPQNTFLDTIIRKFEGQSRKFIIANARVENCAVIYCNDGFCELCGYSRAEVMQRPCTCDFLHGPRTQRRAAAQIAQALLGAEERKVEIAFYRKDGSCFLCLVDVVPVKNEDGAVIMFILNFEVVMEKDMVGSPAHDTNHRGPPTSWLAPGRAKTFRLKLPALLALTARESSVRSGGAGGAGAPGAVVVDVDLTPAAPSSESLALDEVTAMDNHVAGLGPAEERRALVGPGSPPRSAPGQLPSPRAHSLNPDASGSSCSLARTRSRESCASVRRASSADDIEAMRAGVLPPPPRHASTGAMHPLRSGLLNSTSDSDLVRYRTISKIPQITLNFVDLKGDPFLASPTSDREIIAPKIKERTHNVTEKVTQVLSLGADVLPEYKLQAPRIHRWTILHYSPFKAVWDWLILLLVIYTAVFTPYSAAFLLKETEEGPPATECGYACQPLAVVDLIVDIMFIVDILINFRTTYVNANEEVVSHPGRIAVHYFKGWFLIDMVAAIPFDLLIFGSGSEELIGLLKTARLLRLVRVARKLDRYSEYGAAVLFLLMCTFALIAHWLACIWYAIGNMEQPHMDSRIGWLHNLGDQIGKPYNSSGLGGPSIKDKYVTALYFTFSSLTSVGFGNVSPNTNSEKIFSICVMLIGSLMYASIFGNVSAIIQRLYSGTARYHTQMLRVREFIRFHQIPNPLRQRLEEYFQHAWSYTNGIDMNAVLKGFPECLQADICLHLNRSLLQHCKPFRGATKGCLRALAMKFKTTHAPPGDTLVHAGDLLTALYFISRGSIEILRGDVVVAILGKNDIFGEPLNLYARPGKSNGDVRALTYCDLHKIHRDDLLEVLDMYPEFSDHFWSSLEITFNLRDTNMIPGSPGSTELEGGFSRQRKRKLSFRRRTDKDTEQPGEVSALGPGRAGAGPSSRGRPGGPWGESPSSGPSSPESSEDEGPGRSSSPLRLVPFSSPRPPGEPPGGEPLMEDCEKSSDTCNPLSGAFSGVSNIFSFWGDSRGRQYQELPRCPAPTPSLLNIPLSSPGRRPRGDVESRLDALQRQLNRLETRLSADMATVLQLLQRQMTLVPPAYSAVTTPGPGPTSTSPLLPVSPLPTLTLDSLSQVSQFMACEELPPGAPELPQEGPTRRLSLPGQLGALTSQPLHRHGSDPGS
row,SMILES,"hERG current change (%, negative = inhibition) at 10uM"
1,N#Cc1ccc(N2CCN(c3ccc(F)cc3)CC2)cc1,-16.9%
2,Cc1ncoc1C(=O)N1CCc2c([nH]c3ccccc23)C1C1CCCCC1 (stereo not drawn),1.89%
3,O=C(Nc1ccccc1)C1CC(=O)N(Cc2ccccc2)C1 (stereo not drawn),2.14%
4,COc1ccc(N2CCN(C(C)C(=O)N3CC(C)OC(C)C3)CC2)cc1.O=C(O)C(=O)O (stereo not drawn),18%
5,CC1CCCN(S(=O)(=O)c2cc3c4c(c2)CCN4C(=O)CC3)C1 (stereo not drawn),-6.07%
6,Cl.Nc1ccc2c(c1)oc1ccccc12,4.15%
7,COc1ccc(NC(=O)c2ccc(Br)c(S(=O)(=O)N3CCOCC3)c2)cc1,1.53%
8,COc1ccc(C(=O)/C=C/C(=O)N(Cc2ccccc2)C(C(=O)NC2CCCCC2)c2ccncc2)c(O)c1 (stereo not drawn),-19.3%
9,Oc1cccc2nc3ccccc3nc12,2.6%
10,COc1cccc(NC(=O)Nc2ccccc2C(N)=O)c1,1.99%
11,CCOC(=O)C1(CCOc2ccccc2)CCN(CC2CC2)CC1,-47.4%
12,CCC(NC(=O)c1cc(COc2cncc(Cl)c2)on1)c1ccncc1 (stereo not drawn),8.75%
13,Cc1ccc(C)c(CN2CCC(CNC(=O)Nc3ccc(C)c(F)c3)CC2)c1,-27.5%
14,CCc1ccc(OCC(=O)NC(=S)Nc2ccc(S(=O)(=O)NC3CCCCC3)cc2)cc1,19.9%
15,Cc1sc(NC(=O)c2ccco2)c(C(c2ccc(F)cc2)N2CCN(C)CC2)c1C (stereo not drawn),-68.1%
16,COCCN1CCC(CNCc2cn[nH]c2-c2ccc(C)c(C)c2)C1 (stereo not drawn),-3.39%
17,CCN(CC)CCCNc1nc(-c2ccccc2)nc2ccccc12.Cl,-61.4%
18,COC(=O)C1=C(c2cc3ccccc3s2)C[C@@H]2CC[C@H]1N2C(=O)NCCNC(C)=O,2.06%
19,O=C(CN1CCN(CC(=O)Nc2ccccc2C(F)(F)F)CC1)Nc1ccccc1F,-30.2%
20,NC(=O)c1ccc(NC(=O)CSc2nnc(-c3ccncc3)n2Cc2ccco2)cc1,2.42%
21,Cc1ccc(S(=O)(=O)N/N=C\c2ccc3c(c2)OCO3)cc1C,-11.8%
22,COc1cc(CCC(=O)Nc2nccs2)cc(OC)c1OC,3.1%
23,COc1ccc(/C=N\NC(=O)c2nn(C)cc2Cl)cc1CN1CCOCC1,-10.6%
24,CCOC(=O)c1c(NC(=O)Nc2ccc(F)cc2)sc2c1CCN(C)C2,-26%
25,COc1ccc(C(=O)NC(C)c2nnc(SCC(=O)NC3CCCC3)n2C)cc1 (stereo not drawn),4.98%
26,CC(C)C(=O)NC(=S)/C=C1/N(C)c2ccccc2C1(C)C,-1.42%
27,COc1ccc(/C=C/C(=O)Nc2cc(S(=O)(=O)N3CCOCC3)ccc2N2CCCC2)cc1OC,-40.3%

row,SMILES,"hERG current change (%, negative = inhibition) at 10uM"
1,Cc1ccc(Nc2cc(-n3nc(C)cc3C)ncn2)c(C)c1,-3.97%
2,COc1cc(OC)cc(C(=O)N[C@H](C(=O)OCC(=O)Nc2cccc(F)c2)C(C)C)c1,-5.55%
3,CCCN1C2CCCC1CC(NC(=S)Nc1cc(C)cc(C)c1)C2 (stereo not drawn),-83.7%
4,O=C(OCC(=O)N1CCc2ccccc2C1)c1ccc(N2CCOCC2)c([N+](=O)[O-])c1,-51%
5,COc1ccc(CCNC(=O)c2cccc3c2C(=O)N(C2CCCCC2)C3)cc1OC,-24.1%
6,O=C(NCc1ccccc1)c1ccc2nc(N3CCOCC3)sc2c1,-5.89%
7,CCn1c(SCC(=O)NCc2ccc3c(c2)OCO3)nnc1-c1cccs1,-23.1%
8,CCCn1c(=O)[nH]c(=O)c2c1nc(-c1ccc(C#N)cc1)n2CCOC,-2.78%
9,CCOC(=O)c1c(NC(C)=O)sc2c(O)c(Br)ccc12,6.88%
10,CC(C)(C)c1cc(NCCCn2ccnc2)n2ncc(-c3ccc(Cl)cc3)c2n1,12.1%
11,COCC1CCCN(Cc2nc(C(c3ccccc3)c3ccccc3)no2)C1 (stereo not drawn),-19.6%
12,C=CCn1c(SCCN2CCCCC2)nc2c1c(=O)[nH]c(=O)n2C,-47.3%
13,O=C1CC2(CCN(S(=O)(=O)c3ccccc3F)CC2)Oc2ccccc21,-84.6%
14,COc1ccc(Cl)cc1NC(=O)CSc1nnc(CNC(=O)c2cccs2)o1,-39.8%
15,CN1CCN(C(=O)COc2ccc3ccccc3c2)CC1,-3.47%
16,O=C1NCCN1CCNS(=O)(=O)c1cc(C(F)(F)F)cc(C(F)(F)F)c1,17.2%
17,N#Cc1c(-c2ccccc2)c(-c2ccccc2)n(Cc2ccco2)c1NC(=O)c1cccs1,12.6%
18,O=C(OCC(=O)N1CCc2ccccc2C1)c1ccc(OC(F)F)cc1,-80.2%
19,O=C(NCC(c1ccco1)N1CCCC1)c1ccccc1Sc1ccc(C(F)(F)F)cc1[N+](=O)[O-] (stereo not drawn),-55.4%
20,O=C(Nc1ccc(N2CCN(C(=O)C3CC3)CC2)cc1)c1cccs1,2.17%
21,O=C(Cn1cnc([N+](=O)[O-])c1)NCc1ccc(F)cc1,7.86%
22,N#Cc1ccc(S(=O)(=O)N2CCN(CC(=O)Nc3ccccc3C(=O)NC3CC3)CC2)cc1,-73.9%
23,Cc1cc(Cl)ccc1C(=O)C1CCCN(C(=O)c2ccc3ncccc3c2)C1 (stereo not drawn),-29.5%
24,CCOC(=O)C1CCN(CCC(=O)Nc2ccc(Br)cc2)CC1,-63.5%
25,COc1cc(CNc2ncc(-c3ccc(Br)cc3)n2C)cc(OC)c1O.O=C(O)C(=O)O,-60.5%
26,Cc1c(NC(=S)NC(=O)c2ccccc2Cl)c(=O)n(-c2ccccc2)n1C,33.4%
27,CCOC(=O)c1sc2nc(CSc3ccccc3)[nH]c(=O)c2c1C,3.8%
